In PubChem BioAssay (EPA / NIEHS):
Activity calls are given as the source filed them. How the source made its calls: active means hit-call score of the fitted dose curve at least 0.9, where 1 is the maximum; inactive means score below 0.9.

Experiment: BSK_CASM3C_SRB: Viability Assessment in the BioMAP Diversity Plus: CASM3C Assay (AID 2283050);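 further: total protein by SRB staining as cytotoxicity measure in parallel cultures; cells exposed to compound for 24 h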
Details: primary human coronary artery smooth muscle cells

Structure (SMILES)	outcome	AC50
CC(C)(C)OOC(C)(C)CCC(C)(C)OOC(C)(C)C	inactive	
c1ccc2c(c1)oc1ccccc12	inactive	
Nc1ccc([N+](=O)[O-])cc1	inactive	
Nc1ccc(Oc2ccc(N)cc2)cc1	inactive	
COC(=O)c1ccccc1N	inactive	
c1ccc2c(c1)-c1cccc3cccc-2c13	inactive	
O=C(O)C1C2CCC(O2)C1C(=O)O (stereo not drawn)	inactive	
O=P(OCCCl)(OCCCl)OCCCl	inactive	
CC(C)(OOC(C)(C)c1ccccc1)c1ccccc1	inactive	
CC(C)N(Cc1ccccc1)C(=O)C(C)(C)C	inactive	
CS(=O)(=O)NC(=O)c1cc(Oc2ccc(C(F)(F)F)cc2Cl)ccc1[N+](=O)[O-]	inactive	
[O-][Cl+]O	inactive	
CCN(CC)CCO	inactive	
O=C(Oc1ccc(Br)cc1)N1CCN2CCC1CC2	inactive	
O=[N+]([O-])C(Br)(CO)CO		32.7 µM (active)
c1ccc(C2CO2)cc1 (stereo not drawn)	inactive	
c1ccc(N=Nc2ccccc2)cc1	inactive	
Oc1ccc2ccc3cccc4ccc1c2c34		30.1 µM (active)
CCC[CH2][Sn]([Cl])([CH2]CCC)[CH2]CCC		0.402 µM (active)
COP(=S)(OC)SCN1C(=O)c2ccccc2C1=O	inactive	
[Cl-].[Cl-].[Hg+2]		36.6 µM (active)
CCN(CC)N=O	inactive	
Nc1ccc(N=Nc2ccccc2)cc1	inactive	
CCOC(=O)[C@]1(c2ccccc2)Oc2ccccc2[C@@H]1N	inactive	
c1ccc(NNc2ccccc2)cc1	inactive	
CCCCCOC(=O)c1ccccc1C(=O)OCCCCC	inactive	
CCCCCCCCOC(=O)c1ccc(C(=O)OCCCCCCCC)c(C(=O)OCCCCCCCC)c1	inactive	
O=[N+]([O-])c1ccc(Oc2ccc(Cl)cc2Cl)cc1	inactive	
